Results reported in PubChem BioAssay AID504454 (NMMLSC, 2011).
In all, about 340,000 compounds went through this assay and about 1,400 (0.41%) were called active.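 How the source made its calls: active means response above a set limit, near 3 SD of response in nonfluorescent compounds (cut at about 42% in these data); inactive means the rest.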 What follows is part of a selection rich in actives, with near analogues and random picks from the rest.

molecular target: Beta-2 adrenergic receptor (Homo sapiens) (UniProt P07550); assay: agonist-induced loss of surface beta2AR – cell-based, FAP fluorogen, flow cytometry, primary screen (AID 504454); conditions: Am2.2-beta2AR cells, FAP receptor internalization, stronger effect = higher value, concentration not given here
Sequence (P07550 whole entry, looked up): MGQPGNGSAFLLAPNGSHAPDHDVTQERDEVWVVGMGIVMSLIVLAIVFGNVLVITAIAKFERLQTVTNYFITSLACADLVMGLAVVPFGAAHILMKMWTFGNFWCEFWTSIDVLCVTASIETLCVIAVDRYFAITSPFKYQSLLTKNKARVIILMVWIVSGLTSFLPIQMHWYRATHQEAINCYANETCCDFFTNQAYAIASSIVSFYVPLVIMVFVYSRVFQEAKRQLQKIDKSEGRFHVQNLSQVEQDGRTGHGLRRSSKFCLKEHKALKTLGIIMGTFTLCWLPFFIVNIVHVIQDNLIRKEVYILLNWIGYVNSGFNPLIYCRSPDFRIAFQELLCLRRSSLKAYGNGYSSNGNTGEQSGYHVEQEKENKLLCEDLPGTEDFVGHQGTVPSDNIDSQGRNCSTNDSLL

response, active:
Cn1c(=S)sc2ccc3ccccc3c21 59.5%
COC(=O)c1[nH]c2ccc(Br)cc2c1NC(=O)Oc1ccccc1 43.5%
Cc1nc2ccccc2c(-c2ccccc2)c1C(=O)c1ccccc1 105%
COc1ccc(OC)c(NC(=O)c2sc3nc(C)cc(C)c3c2N)c1 72.5%
COC(=O)N/N=C/c1cn(CCCOc2ccc(C)cc2)c2ccccc12 105%
C#CCOCCOCCOCCNc1nc(N2CCN(C(=O)CCCCCCCCCCNC(=O)Cn3cc(CCCCCN)nn3)CC2)nc(N2CCN(C(=O)CCCCCCCCCCNC(=O)[C@H](CO)n3cc(CCCSC)nn3)CC2)n1 64.5%
O=C(NC1=CC(=O)c2ccccc2C1=O)c1ccccc1 84%
Cc1nnc(SCC(=O)N/N=C/c2cn(-c3ccccc3)nc2-c2ccc(F)cc2)n1-c1ccccc1 54.1%
Cc1ccc(OCC(=O)Nc2ccc(-c3nc4ncccc4o3)cc2)cc1 117%
Clc1ccc2nc(-c3ccccc3)nc(C(Cl)Cl)c2c1 50%
COc1ccc(CS(=O)/C(Cl)=C(/Cl)C(=O)Nc2ccc(OC)nc2)cc1 (stereo not drawn) 52.3%
CCOC(=O)c1c(-c2ccccc2)oc2cc(Br)c(O)c(C=O)c12 56.8%
CC(=O)c1ccc(NC(=O)c2ccc3c(Cl)c4c(nc3c2)CCCC4)cc1 60.5%
COCCN1C(=O)c2oc3c(C)cc(C)cc3c(=O)c2C1c1cccc(O)c1 (stereo not drawn) 51.7%
CSc1nc(-c2ccccc2)nc(C(Cl)Cl)n1 81.7%

response, inactive:
Cc1ccc(SCC(=O)N2CCN(c3ccc(F)cc3)CC2)cc1 -23.7%
CSc1ccc(S(=O)(=O)N2CCC(C(=O)NCCc3ccccc3)CC2)cc1 21.2%
NC(=O)c1ccsc1NC(=O)COC(=O)Cc1n[nH]c(=O)c2ccccc12 -0.52%
CCOc1cc(C)c(S(=O)(=O)NCc2ccccn2)cc1C -7.14%
COc1cc(C(=O)NCc2ccncc2)cc(Br)c1OCc1ccccc1 7.17%
COc1ccc(CCNC(=O)c2ccc3c(c2)NC(=O)C(N2CCOCC2)S3)cc1OC (stereo not drawn) 3.69%
Clc1cccc(-c2nc(NCC3CCCO3)c3ccccc3n2)c1 (stereo not drawn) -5.27%
CCOC(=O)c1ccc(NC(=O)Cn2cnc3cc(C)c(C)cc32)cc1 9.03%
Cc1nn(-c2ccccn2)c2c1C(c1ccncc1)C1=C(CC(C)(C)CC1=O)N2 (stereo not drawn) -12.9%
COc1cc2c(cc1OC)C(/C=C/c1ccco1)=NCC2 -9.05%
Cc1ccc(NC(=O)COC(=O)C2C3CC4OC(=O)C2C4C3)cc1Cl (stereo not drawn) 5.53%
Cc1cc(C)n(CCNS(=O)(=O)c2ccc(Cl)cc2)n1 -1.1%
Cc1ccccc1OCCC(=O)OCC(=O)NCCc1ccc(S(N)(=O)=O)cc1 -1.82%
O=C(Nc1ccc(C(=O)NCc2ccccc2Cl)cc1)C1=CSCCO1 -0.39%
CC(=O)Nc1ccc(N2C(=O)CC(Sc3nccc(C)n3)C2=O)cc1 (stereo not drawn) 1.18%
CCOC(=O)[C@H]1[C@H]2COc3ccc(OC)cc3[C@@H]2N2C(=O)c3ccc(F)cc3NC(=O)[C@@]12C -0.05%
Cc1nnc(SCC(=O)N2c3ccccc3C(C)(c3ccc(Cl)cc3)CC2(C)C)s1 (stereo not drawn) 5.93%
CC(C)OC(=O)c1ccc(COc2ccc3ccc(=O)oc3c2)o1 -3.14%
CCOC(=O)C1CCCN(C(=O)/C=C/c2ccc(OC)cc2)C1 (stereo not drawn) 0.35%
CN(C)S(=O)(=O)Oc1ccccc1C(=O)Nc1ccccc1Cl 1.66%
CC(=O)Nc1ccc(S(=O)(=O)N(C)c2nc3ccccc3nc2Cl)cc1 0.46%
CCc1nc(N2CCN(C(C)=O)CC2)c2c3c(sc2n1)CCCC3 -8.93%
Cc1ccn2cc(-c3nonc3C)cc2c1 15.2%
CCCCNc1c(-c2ccc(OC)c(Sc3ccc(OC)cc3)c2)nc2ccc(Cl)cn12 23%
C#CCOCCOCCOCCNc1nc(N2CCN(C(=O)[C@H](CCCCN)n3cc(CCC(=O)O)nn3)CC2)nc(N2CCN(C(=O)[C@H](CCCCN)n3cc(CC(C)O)nn3)CC2)n1 (stereo partly drawn) 0.88%
CCC(c1nnc(SCC(=O)NNC(=O)c2ccccc2)n1Cc1ccccc1)N(C)C (stereo not drawn) -7.18%
CCCn1c(C)cc(/C=C(\C#N)C(=O)OCC(=O)Nc2cc(OC)c(OC)c(OC)c2)c1C -0.22%
COc1ccc(Cl)cc1N(CC(=O)N/N=C/c1ccc(OCC(N)=O)cc1)S(C)(=O)=O -3.08%
Cc1ccc2nc(-c3ccc(NC(=O)c4cccnc4)cc3)oc2c1 17.5%
CCN1CCN(C(=O)CSc2ccc(C)cc2)CC1 11.4%
CC[n+]1cc(C)ccc1/C=C/c1ccc(N(C)C)cc1 -468%
COc1ccc(OC)c(/C=N/NC(=O)CSc2nnc(C)n2-c2ccccc2)c1 8.61%
COc1ccc(N2C(=O)CC(Sc3n[nH]c(-c4ccc(C)cc4)n3)C2=O)cc1 (stereo not drawn) 1.89%
CC(=O)Nc1ccc(NC(=O)C2CCCN(S(=O)(=O)c3ccc(Cl)cc3)C2)cc1 (stereo not drawn) -2.61%
CC(C)CCN(C(=O)c1csnn1)C(C(=O)NC1CCCC1)c1ccccc1 (stereo not drawn) 7.85%
O=C(Nc1ccc(N2CCOCC2)cc1)c1ccc(-c2ccccc2[N+](=O)[O-])o1 15.6%
O=C(N/C(=C\c1ccc([N+](=O)[O-])cc1)C(=O)N1CCOCC1)c1cccc(Br)c1 3.33%
Cc1cc(C)nc(S/C=C/C(=O)c2ccccc2)n1 41.9%
Cc1nn(Cc2ccccc2)c(C)c1C(=O)N1CCN(CC(=O)Nc2ccccc2Cl)CC1 4.22%
Brc1ccccc1CN1CCC(Cc2ccccc2)CC1 4.82%
CCCCN(CC)C(=O)C1CCCN(S(=O)(=O)c2cccc3nsnc23)C1 (stereo not drawn) -4.41%
Cc1ccc2[nH]c(=O)c(CN(C)S(=O)(=O)c3cccc4nonc34)cc2c1 -5.68%
CC(=O)OCCOCn1cnn2c(=O)c(Br)c(C)nc12 -5.29%
CCCNC(=O)N1CCC(c2ccc3c(c2)OCO3)CC1 6.03%
O=C1c2ccccc2C(=O)N1CCC#Cc1ccc2cc(C3(O)CCCCC3)oc(=O)c2c1 5.43%
CCOC(=O)N/N=C/c1cn(Cc2ccccc2Cl)c2ccccc12 -0.12%
Cc1ccc(C(=O)N/C(=C\c2ccco2)C(=O)N2CCSCC2)cc1C -0.71%
O=C1c2oc3ccccc3c(=O)c2C(c2cccc(O)c2)N1c1ccccn1 (stereo not drawn) -12.8%
